Data: the supplement of paper PMC3545927
The list shows a part of the results. The hit rate among all sequences tested is not known here.

Molecular target: furin, P09958
Experiment: furin cleavage Z-score vs untreated control; higher = more cleavage, active = 3.5 or more, inactive = 1 or less, 8 variable residues between constant flanks
Outline: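 Reactions of 0.01 ml ran for 7.5, 15 or 30 min in 50 mM HEPES pH 7.5 with CaCl2 and NaCl, at 1:10 enzyme:substrate. In them, purified furin acted on bead-held 8-mer peptides fused to a cDNA oligonucleotide. The cleavage Z-score was obtained by lowess-adjusting log sequencing counts of released DNA against furin-free reactions and scaling by median absolute deviation.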

furin, P09958, sequence (P09958 whole entry): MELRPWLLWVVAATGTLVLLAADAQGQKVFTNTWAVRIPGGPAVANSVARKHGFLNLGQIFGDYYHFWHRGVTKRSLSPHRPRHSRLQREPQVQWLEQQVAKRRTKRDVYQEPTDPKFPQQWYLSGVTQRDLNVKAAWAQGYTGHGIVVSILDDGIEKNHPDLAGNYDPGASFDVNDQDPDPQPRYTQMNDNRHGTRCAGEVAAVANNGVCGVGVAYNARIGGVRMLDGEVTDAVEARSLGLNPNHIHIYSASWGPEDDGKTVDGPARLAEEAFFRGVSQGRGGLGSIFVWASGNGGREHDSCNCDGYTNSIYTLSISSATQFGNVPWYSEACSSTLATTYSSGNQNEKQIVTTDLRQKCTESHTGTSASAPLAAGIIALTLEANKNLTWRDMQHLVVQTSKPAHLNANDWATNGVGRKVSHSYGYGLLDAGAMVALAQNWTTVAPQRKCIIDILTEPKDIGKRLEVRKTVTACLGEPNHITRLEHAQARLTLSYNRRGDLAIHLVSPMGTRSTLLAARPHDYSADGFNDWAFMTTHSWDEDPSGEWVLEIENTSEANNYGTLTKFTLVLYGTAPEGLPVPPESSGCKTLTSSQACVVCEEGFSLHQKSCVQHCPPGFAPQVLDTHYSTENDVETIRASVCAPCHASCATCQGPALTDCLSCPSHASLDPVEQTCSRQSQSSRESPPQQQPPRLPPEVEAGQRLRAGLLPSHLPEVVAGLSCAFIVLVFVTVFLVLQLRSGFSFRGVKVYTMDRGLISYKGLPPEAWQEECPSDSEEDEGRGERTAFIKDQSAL

CANIEEVALSAGNASASA [HC841]
furin cleavage Z-score (7.5 min): 0.342 (inactive)
furin cleavage Z-score (15 min): 0.83 (inactive)
furin cleavage Z-score (30 min): -1.19 (inactive)

CAIKKRRRRRAGNASASA [FS-33]
furin cleavage Z-score (7.5 min): 7.42 (active)
furin cleavage Z-score (15 min): 7.44 (active)
furin cleavage Z-score (30 min): 6.1 (active)

CAFYLRRRRRAGNASASA [FS-527]
furin cleavage Z-score (7.5 min): 2.84
furin cleavage Z-score (15 min): 3.02
furin cleavage Z-score (30 min): 3.78 (active)

CAIKKRFQTTAGNASASA [FS-1881]
furin cleavage Z-score (7.5 min): -0.863 (inactive)
furin cleavage Z-score (15 min): -1.06 (inactive)
furin cleavage Z-score (30 min): -0.368 (inactive)

CASMVGNWAKAGNASASA [HC342]
furin cleavage Z-score (7.5 min): 1.34
furin cleavage Z-score (15 min): 0.0553 (inactive)
furin cleavage Z-score (30 min): 0.702 (inactive)

CASKPCSAHLAGNASASA [HC2494]
furin cleavage Z-score (7.5 min): 1.46
furin cleavage Z-score (15 min): 0.933 (inactive)
furin cleavage Z-score (30 min): 0.45 (inactive)

CATRARLSRPAGNASASA [FS-1098]
furin cleavage Z-score (7.5 min): -0.0765 (inactive)
furin cleavage Z-score (15 min): -0.0832 (inactive)
furin cleavage Z-score (30 min): -0.467 (inactive)

CAARPRRARQAGNASASA [FS-1585]
furin cleavage Z-score (7.5 min): 9.65 (active)
furin cleavage Z-score (15 min): 12 (active)
furin cleavage Z-score (30 min): 7.48 (active)

CASQARLGRIAGNASASA [FS-301]
furin cleavage Z-score (7.5 min): -1.06 (inactive)
furin cleavage Z-score (15 min): -0.739 (inactive)
furin cleavage Z-score (30 min): -0.311 (inactive)

CAARGRGGRDAGNASASA [FS-978]
furin cleavage Z-score (7.5 min): 0.0621 (inactive)
furin cleavage Z-score (15 min): -0.261 (inactive)
furin cleavage Z-score (30 min): -0.608 (inactive)

CAARARLGRQAGNASASA [FS-400]
furin cleavage Z-score (7.5 min): 5.77 (active)
furin cleavage Z-score (15 min): 6.39 (active)
furin cleavage Z-score (30 min): 5.75 (active)

CAACPRRARGAGNASASA [FS-1297]
furin cleavage Z-score (7.5 min): -0.34 (inactive)
furin cleavage Z-score (15 min): -0.615 (inactive)
furin cleavage Z-score (30 min): -0.259 (inactive)

CAARARLPRDAGNASASA [FS-1185]
furin cleavage Z-score (7.5 min): 9.09 (active)
furin cleavage Z-score (15 min): 9.62 (active)
furin cleavage Z-score (30 min): 6.75 (active)

CATWMNSTGFAGNASASA [HC437]
furin cleavage Z-score (7.5 min): 0.658 (inactive)
furin cleavage Z-score (15 min): 2.27
furin cleavage Z-score (30 min): -0.141 (inactive)

CATTPCSGSDAGNASASA [HC1931]
furin cleavage Z-score (7.5 min): -0.759 (inactive)
furin cleavage Z-score (15 min): -0.942 (inactive)
furin cleavage Z-score (30 min): -0.913 (inactive)

CARPSGMFDSAGNASASA [HC914]
furin cleavage Z-score (7.5 min): -0.826 (inactive)
furin cleavage Z-score (15 min): -0.415 (inactive)
furin cleavage Z-score (30 min): -0.285 (inactive)

CARPKRCPRSAGNASASA [FS-2055]
furin cleavage Z-score (7.5 min): 7.03 (active)
furin cleavage Z-score (15 min): 6.47 (active)
furin cleavage Z-score (30 min): 5.65 (active)

CARHIRKRRSAGNASASA [FS-1157]
furin cleavage Z-score (7.5 min): 13.5 (active)
furin cleavage Z-score (15 min): 13.3 (active)
furin cleavage Z-score (30 min): 9.11 (active)

CARPKRLDSAAGNASASA [FS-2578]
furin cleavage Z-score (7.5 min): -0.648 (inactive)
furin cleavage Z-score (15 min): -0.15 (inactive)
furin cleavage Z-score (30 min): 0.332 (inactive)

CARPKRYFTIAGNASASA [FS-2579]
furin cleavage Z-score (7.5 min): -0.409 (inactive)
furin cleavage Z-score (15 min): -0.643 (inactive)
furin cleavage Z-score (30 min): -0.0555 (inactive)

CARPSRKRRSAGNASASA [FS-1070]
furin cleavage Z-score (7.5 min): 12.8 (active)
furin cleavage Z-score (15 min): 11.6 (active)
furin cleavage Z-score (30 min): 9.65 (active)

CARPKRADTFAGNASASA [FS-2054]
furin cleavage Z-score (7.5 min): 5.65 (active)
furin cleavage Z-score (15 min): 7.21 (active)
furin cleavage Z-score (30 min): 7.85 (active)

CASTPCSALLAGNASASA [HC2545]
furin cleavage Z-score (7.5 min): 0.599 (inactive)
furin cleavage Z-score (15 min): 1.06
furin cleavage Z-score (30 min): 0.284 (inactive)

CATTPLARAAAGNASASA [HC1565]
furin cleavage Z-score (7.5 min): -0.63 (inactive)
furin cleavage Z-score (15 min): 1.08
furin cleavage Z-score (30 min): -0.687 (inactive)

CADITKLLLAAGNASASA [HC604]
furin cleavage Z-score (7.5 min): -1.43 (inactive)
furin cleavage Z-score (15 min): 0.163 (inactive)
furin cleavage Z-score (30 min): 0.0126 (inactive)

CAEISRKRRSAGNASASA [FS-649]
furin cleavage Z-score (7.5 min): 10.9 (active)
furin cleavage Z-score (15 min): 9.94 (active)
furin cleavage Z-score (30 min): 7.56 (active)

CAEFERRWRSAGNASASA [FS-230]
furin cleavage Z-score (7.5 min): -1.8 (inactive)
furin cleavage Z-score (15 min): -0.415 (inactive)
furin cleavage Z-score (30 min): 0.059 (inactive)

CAGERRKRRSAGNASASA [FS-425]
furin cleavage Z-score (7.5 min): 14.4 (active)
furin cleavage Z-score (15 min): 13.6 (active)
furin cleavage Z-score (30 min): 11 (active)

CAAGKRKRRSAGNASASA [FS-1299]
furin cleavage Z-score (7.5 min): 12.8 (active)
furin cleavage Z-score (15 min): 14.7 (active)
furin cleavage Z-score (30 min): 10.5 (active)

CAGSHMKRRSAGNASASA [FS-659]
furin cleavage Z-score (7.5 min): -0.564 (inactive)
furin cleavage Z-score (15 min): 0.785 (inactive)
furin cleavage Z-score (30 min): 1.98

CAEIKRKWRSAGNASASA [FS-21]
furin cleavage Z-score (7.5 min): 2.15
furin cleavage Z-score (15 min): 3.65 (active)
furin cleavage Z-score (30 min): 5.04 (active)

CAAGKRVYYLAGNASASA [HC1559]
furin cleavage Z-score (7.5 min): -0.901 (inactive)
furin cleavage Z-score (15 min): 0.829 (inactive)
furin cleavage Z-score (30 min): -0.892 (inactive)

CAEVACHRPSAGNASASA [HC2343]
furin cleavage Z-score (7.5 min): 0.99 (inactive)
furin cleavage Z-score (15 min): 0.762 (inactive)
furin cleavage Z-score (30 min): 1.27

CACPTDCFRKAGNASASA [HC451]
furin cleavage Z-score (7.5 min): 0.183 (inactive)
furin cleavage Z-score (15 min): -0.762 (inactive)
furin cleavage Z-score (30 min): -0.961 (inactive)

CAVVLVGLMAAGNASASA [HC571]
furin cleavage Z-score (7.5 min): -0.371 (inactive)
furin cleavage Z-score (15 min): 0.0646 (inactive)
furin cleavage Z-score (30 min): -0.205 (inactive)

CASLHSYSPGAGNASASA [HC1607]
furin cleavage Z-score (7.5 min): -1.22 (inactive)
furin cleavage Z-score (15 min): 0.427 (inactive)
furin cleavage Z-score (30 min): 0.0666 (inactive)

CARVKKSVEVAGNASASA [FS-3118]
furin cleavage Z-score (7.5 min): 4.33 (active)
furin cleavage Z-score (15 min): 7.31 (active)
furin cleavage Z-score (30 min): 8.17 (active)

CARKKRSVVVAGNASASA [DV4]
furin cleavage Z-score (7.5 min): 9.41 (active)
furin cleavage Z-score (15 min): 10.1 (active)
furin cleavage Z-score (30 min): 9.47 (active)

CAFTPSPVVVAGNASASA [HC415]
furin cleavage Z-score (7.5 min): -0.406 (inactive)
furin cleavage Z-score (15 min): -0.269 (inactive)
furin cleavage Z-score (30 min): -0.296 (inactive)

CAEVVTSTVVAGNASASA [HC2230]
furin cleavage Z-score (7.5 min): -0.163 (inactive)
furin cleavage Z-score (15 min): -0.129 (inactive)
furin cleavage Z-score (30 min): -0.367 (inactive)

CARCRRCVVVAGNASASA [FS-2327]
furin cleavage Z-score (7.5 min): -0.669 (inactive)
furin cleavage Z-score (15 min): 0.654 (inactive)
furin cleavage Z-score (30 min): 1.36

CARVKRSVVVAGNASASA [FS-2840]
furin cleavage Z-score (7.5 min): 8.15 (active)
furin cleavage Z-score (15 min): 9.71 (active)
furin cleavage Z-score (30 min): 8.81 (active)

CAPRKKRTVVAGNASASA [HC1324]
furin cleavage Z-score (7.5 min): 11.4 (active)
furin cleavage Z-score (15 min): 13.7 (active)
furin cleavage Z-score (30 min): 11.3 (active)

CARVVTSTWVAGNASASA [HC2153]
furin cleavage Z-score (7.5 min): 1.81
furin cleavage Z-score (15 min): 1.03
furin cleavage Z-score (30 min): 0.0503 (inactive)

CAPTSGDVVVAGNASASA [HC874]
furin cleavage Z-score (7.5 min): -0.612 (inactive)
furin cleavage Z-score (15 min): 0.813 (inactive)
furin cleavage Z-score (30 min): -0.497 (inactive)

CAEVTTSTWVAGNASASA [HC2198]
furin cleavage Z-score (7.5 min): -0.604 (inactive)
furin cleavage Z-score (15 min): 0.139 (inactive)
furin cleavage Z-score (30 min): -0.711 (inactive)
